Results on 35 compounds are retold here after PubChem BioAssay.

Values without a mark were called inactive.

The assay is described as follows: resazurin metabolic signal in A549 cells – cell-based, resazurin fluorescence, 24 h, PK04 Diversity Set, profiling panel (AID 1171). Also: test concentration not given here. Particulars: A549 viability, higher = more signal, called active from +8 up or from −8 down.
`COC(=O)C1(Cc2ccccc2)C=C2C(=C(C(C)C)C(=O)C2C)CN1` (stereo not given): the z-score is -1.33.
For `Cc1c(NC(=O)/C(C#N)=C/C=C/c2ccccc2[N+](=O)[O-])c(=O)n(-c2ccccc2)n1C` the value was -1.43.
The same measure for `[N-]=[N+]=NCc1ccccc1C[C@@]1(C(=O)NCCN2CCOCC2)N=C(c2ccc(OCCCO)cc2)O[C@@H]1c1ccccc1N=[N+]=[N-]`: -0.0172; for `C[n+]1ccc(CCCO)cc1`: -1.15.
The same measure for `CN1C(=O)C2C=CC(C(O)c3c(F)cccc3Cl)N(Nc3ccccc3)C2C1=O` (stereo not given): -0.31.
Consider `C=C[C@@H](C)[C@H](OC(=O)Nc1ccc(SC)cc1)c1ccc(OCCO)cc1`, for which the z-score is -0.0363.
Take `CC(C)C(O)C1C=CC2C(=O)N(C)C(=O)C2N1N(c1ccccc1)c1ccccc1` (stereo not given): the z-score is -0.391.
On to `O=C1c2ccccc2[C@](Cc2ccccc2I)(C(=O)NCc2ccccc2)[C@H](c2ccc(CO)cc2)N1C1CCCCC1`, for which the z-score was 0.623.
For `CC(=O)n1cc(C(O)C2C=CC3C(=O)N(Cc4ccccc4)C(=O)C3N2n2cnnc2)c2ccccc21` (stereo not given) the value was -0.756; for `COc1cc2c(cc1OC)CN(C(=O)[C@H]1[C@@H]3C(=O)O[C@@H](c4ccccc4)[C@@H](c4ccccc4)N3[C@@H](c3ccc(OCCO)cc3)[C@]13C(=O)Nc1ccc(C#CC4(O)CCCCCC4)cc13)CC2`, -0.354.
For `O=c1cccc(-c2ccc(C(F)(F)F)cc2)o1` the value was 0.374; for `COc1ccc(C(O)C2C=CC3C(=O)N(Cc4ccccc4)C(=O)C3N2n2cnnc2)c2ccccc12` (stereo not given), -0.96; for `CC(C)(C)OC(=O)CC[C@]1(C(=O)NCCN2CCOCC2)N=C(c2ccc(OCCCO)cc2)O[C@H]1c1ccccc1N=[N+]=[N-]`, -0.201.
For `C=CC[C@H](OC(=O)Nc1ccc(OC)cc1)c1ccc(O)c2ccccc12` the value was -0.745.
With `COC(=O)[C@@]1(Cc2ccc(OC)cc2)[C@H]2c3cc(C(=O)N4CCCC4)n(CCc4cc5ccccc5[nH]4)c3C[C@H]2CN1C(=O)c1ccccc1`, the z-score is -0.0485.
For `COc1ccc(CCNC(=O)[C@@]2(Sc3ccc(C)cc3)CC(=O)N(Cc3cc(C(F)(F)F)cc(C(F)(F)F)c3)[C@@H]2c2ccc(CO)cc2I)cc1` the value was 0.469; for `COc1ccc(C(O)C2C=CC3C(=O)N(C)C(=O)C3N2N2CCCCC2)cc1` (stereo not given), 0.014.
The same measure for `COc1ccc([Si](C)(C)[C@@H]2[C@@H](CC(=O)N3CCC[C@H]3CO)O[C@]3(C(=O)N(Cc4ccc(N5C(=O)c6cccc7cccc5c67)cc4)c4ccccc43)[C@H]2C)cc1`: -3.19; for `O=C1c2ccccc2[C@@]2(Cc3ccccc3N(C3CC3)C2=O)[C@H](c2ccc(CO)cc2)N1C1CCCCC1`: -0.179.
Turning to `CCOC(=O)C1=CC[C@@H](c2cc(Cl)ccc2Cl)N(S(=O)(=O)c2ccc(C)cc2)[C@H]1c1ccc(OC)cc1`, the z-score was -0.629.
Consider `CC=CC(O)C1C=CC2C(=O)N(C)C(=O)C2N1N1CCCCC1` (stereo not given), for which the z-score was -0.232.
The same measure for `C=C(C(=O)CC[C@H](OC(C)=O)c1cccc(OCCO)c1)C(C)C`: -0.62; for `CC(C)C(=C=CC[C@H](O)c1ccc(OCCO)cc1)C[C@H](O)c1cc(Cl)cc(Cl)c1O`: 0.885; for `COc1ccc(C#Cc2ccc3c(c2)[C@]2(C(=O)N3)[C@H](C(=O)N3CCc4cc(OC)c(OC)cc4C3)[C@H]3C(=O)O[C@H](c4ccccc4)[C@H](c4ccccc4)N3[C@@H]2c2ccc(O)cc2)cc1`: -0.297.
With `CN1C(=O)[C@@]2(CCS(=O)(=O)c3ccccc3)N=C(c3ccc(OCCCO)cc3)O[C@H]2c2ccccc21`, the z-score is -0.254.
The same measure for `CC[C@H]1C2=C3C(CC[C@H]4C(OCc5ccc(F)cc5C(F)(F)F)OC[C@](C)([C@@H]34)N(C(=O)OC(C)(C)C)C2)C2COC(=O)OCC21` (stereo not given in full): -0.186.
The same measure for `Cc1ccc(S[C@]2(C(=O)NCc3ccccc3)CC(=O)N(C(C)C)[C@@H]2c2ccc(CO)cc2I)cc1`: 1.65; for `Cc1ccc(C(C)CC(O)C2C=CC3C(=O)N(c4ccccc4)C(=O)C3N2Nc2ccc(C(C)C)cc2)o1` (stereo not given): -0.634.
For `COCCOC(=O)N1C(=O)[C@@]2(c3cc(C#Cc4ccc(OC)cc4)ccc31)[C@H](C(=O)NC[C@H](O)c1ccccc1)[C@H]1C(=O)O[C@H](c3ccccc3)[C@H](c3ccccc3)N1[C@@H]2c1ccc(O)cc1` the value was 0.397; for `COCCOC(=O)N1C(=O)[C@@]2(c3cc(C#CC4(O)CCCCCC4)ccc31)[C@H](C(N)=O)[C@H]1C(=O)O[C@H](c3ccccc3)[C@H](c3ccccc3)N1[C@@H]2c1ccc(O)cc1`, 0.394.
On to `CC1CC/C=C\[C@H]2OC34C=CCN(C(C)C)C(=O)[C@H]3N(CCCCCO)C(=O)[C@@H]4C2C(=O)O1` (stereo not given in full), for which the z-score was 0.98.
For `CCOC(=O)C1=CC[C@@H](c2ccccc2)N(S(=O)(=O)c2ccc(C)cc2)C1` the value was -0.145; for `CCN(CC)c1ccc(N2CC=CC34O[C@@H]5/C=C\CCC(C)OC(=O)C5[C@H]3C(=O)N(CCO)[C@@H]4C2=O)cc1` (stereo not given in full), -0.857; for `C=CCOC(=O)[C@H]1[C@@H]2C(=O)O[C@@H](c3ccccc3)[C@@H](c3ccccc3)N2[C@@H](c2ccc(OCCOC(=O)[C@H]3C[C@H]4C(=O)N[C@@H](CCCC[N+](C)(C)C)C(=O)N4[C@H]3c3cccc(OCCO)c3)cc2)[C@]12C(=O)Nc1ccc(I)cc12`, 0.134.
For `O=C1C[C@@](C(=O)NCC(F)(F)F)(c2ccc([N+](=O)[O-])cc2)[C@@H](c2ccc(CO)cc2)N1C1CCCCC1` the value was 0.423.
